Measurements: the supplement of paper PMC10849652
Of roughly 7,900 targets only a part is listed; those with a hit were picked by preference. About 0.6% of all pairs of compound and target were hits.

Tests used:
Assay in all cases: log2 fold change, soluble protein after heating vs DMSO (PISA); higher = thermal stabilisation; K562 cells, 10 uM, 30 min; active = over 0.2 and 3.5 SD of the protein, either way, in both replicates (recomputed)
[1] = compound: CS(=O)(=O)c1ccc(-c2cnc(N)c(C(=O)Nc3ccccc3)n2)cc1
Summary of the method: (§1)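 For each measurement, 10 μM compound was applied for 30 min to K562 cells at 2×10^6 cells/mL. Aliquots were heated for 3 min across 48°C-58°C, pooled, and extracted in PBS with 0.5% NP-40 at 4°C; the supernatant after 21,000xg for 90 min was soluble protein. This was quantified by TMTpro 16plex LC-MS/MS with channel sums equalised, and thermal stability was reported relative to control samples from duplicates, on a log2 fold-change scale.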

crizotinib = compound: C[C@@H](Oc1cc(-c2cnn(C3CCNCC3)c2)cnc1N)c1c(Cl)ccc(F)c1Cl [crizotinib]
Summary of the method: as §1

[2] = compound: C[C@@H]1COCCN1C2=NC(=NC(=C2)C3(CC3)S(=O)(=O)C)C4=C5C=CNC5=CC=C4
Summary of the method: as §1

[3] = compound: C[C@H](C1=CC=C(C=C1)C(=O)NC2=C3C=CNC3=NC=C2)N
Summary of the method: as §1

duvelisib = compound: C[C@H](Nc1ncnc2nc[nH]c12)c1cc2cccc(Cl)c2c(=O)n1-c1ccccc1 [duvelisib]
Summary of the method: as §1

gandotinib = compound: Cc1cc(Nc2cc(CN3CCOCC3)c3nc(C)c(Cc4ccc(Cl)cc4F)n3n2)n[nH]1 [gandotinib]
Summary of the method: as §1

tozasertib = compound: Cc1cc(Nc2cc(N3CCN(C)CC3)nc(Sc3ccc(NC(=O)C4CC4)cc3)n2)n[nH]1 [tozasertib]
Summary of the method: as §1

[4] = compound: Cc1cc(SCc2sc(-c3ccc(C(F)(F)F)cc3)nc2C)ccc1OCC(=O)O
Summary of the method: as §1

doramapimod = compound: Cc1ccc(-n2nc(C(C)(C)C)cc2NC(=O)Nc2ccc(OCCN3CCOCC3)c3ccccc23)cc1 [doramapimod]
Summary of the method: as §1

ispinesib = compound: Cc1ccc(C(=O)N(CCCN)[C@@H](c2nc3cc(Cl)ccc3c(=O)n2Cc2ccccc2)C(C)C)cc1 [ispinesib]
Summary of the method: as §1

bafetinib = compound: Cc1ccc(NC(=O)c2ccc(CN3CC[C@H](N(C)C)C3)c(C(F)(F)F)c2)cc1Nc1nccc(-c2cncnc2)n1 [bafetinib]
Summary of the method: as §1

[5] = compound: Cc1cccc(CC(=O)N2CCc3c2ccc(-c2cn(C)c4ncnc(N)c24)c3F)n1
Summary of the method: as §1

nilotinib = compound: Cc1cn(-c2cc(NC(=O)c3ccc(C)c(Nc4nccc(-c5cccnc5)n4)c3)cc(C(F)(F)F)c2)cn1 [nilotinib]
Summary of the method: as §1

[6] = compound: Cc1nc(Nc2n[nH]c3c2CN(C(=O)N[C@H](CN(C)C)c2ccccc2)C3(C)C)c2sccc2n1
Summary of the method: as §1

dasatinib = compound: Cc1nc(Nc2ncc(C(=O)Nc3c(C)cccc3Cl)s2)cc(N2CCN(CCO)CC2)n1 [dasatinib]
Summary of the method: as §1

[7] = compound: Cc1ncc(-c2ccnc(Nc3ccc(S(C)(=O)=O)cc3)n2)n1C(C)C
Summary of the method: as §1

[8] = compound: Cn1cc(-c2ccc3c(c2)CCN3C(=O)Cc2cccc(C(F)(F)F)c2)c2c(N)ncnc21
Summary of the method: as §1

[9] = compound: Cn1cc(-c2ccc3nnc(C(F)(F)c4ccc5ncccc5c4)n3n2)cn1
Summary of the method: as §1

tipifarnib = compound: Cn1cncc1[C@@](N)(c1ccc(Cl)cc1)c1ccc2c(c1)c(-c1cccc(Cl)c1)cc(=O)n2C [tipifarnib]
Summary of the method: as §1

mubritinib = compound: FC(F)(F)c1ccc(/C=C/c2nc(COc3ccc(CCCCn4ccnn4)cc3)co2)cc1 [mubritinib]
Summary of the method: as §1

Measured: log2 fold change

COCH (UniProt O43405)
Chain of UniProt O43405 (O43405 whole entry, looked up): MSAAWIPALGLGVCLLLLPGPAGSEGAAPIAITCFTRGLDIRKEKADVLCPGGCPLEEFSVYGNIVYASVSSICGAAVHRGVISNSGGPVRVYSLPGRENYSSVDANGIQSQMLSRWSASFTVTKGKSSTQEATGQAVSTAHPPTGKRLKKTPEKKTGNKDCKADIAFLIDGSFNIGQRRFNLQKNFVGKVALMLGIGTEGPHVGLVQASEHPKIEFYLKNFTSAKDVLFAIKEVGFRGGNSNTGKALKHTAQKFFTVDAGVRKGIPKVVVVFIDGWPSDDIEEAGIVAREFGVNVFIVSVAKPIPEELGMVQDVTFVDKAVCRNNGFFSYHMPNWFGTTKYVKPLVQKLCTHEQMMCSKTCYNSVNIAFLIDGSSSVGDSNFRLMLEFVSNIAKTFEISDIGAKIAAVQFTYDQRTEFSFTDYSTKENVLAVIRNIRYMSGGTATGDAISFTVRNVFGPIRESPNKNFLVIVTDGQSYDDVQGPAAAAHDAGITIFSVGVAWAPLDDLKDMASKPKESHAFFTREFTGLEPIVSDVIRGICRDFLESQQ
inactive: [1] -0.051 | crizotinib -0.05 | [2] -0.033 | [3] -0.016 | duvelisib -0.052 | gandotinib 0.059 | tozasertib 0.154 | [4] -0.053 | doramapimod 0.052 | ispinesib -0.042 | bafetinib 0.076 | [5] -0.17 | nilotinib 0.2 | [6] -0.288 | dasatinib 0.179 | [7] -0.262 | [8] -0.069 | [9] -0.005 | tipifarnib 0.07 | mubritinib -0.062

CDAN1 (UniProt Q8IWY9)
Chain of UniProt Q8IWY9 (Q8IWY9 whole entry, looked up): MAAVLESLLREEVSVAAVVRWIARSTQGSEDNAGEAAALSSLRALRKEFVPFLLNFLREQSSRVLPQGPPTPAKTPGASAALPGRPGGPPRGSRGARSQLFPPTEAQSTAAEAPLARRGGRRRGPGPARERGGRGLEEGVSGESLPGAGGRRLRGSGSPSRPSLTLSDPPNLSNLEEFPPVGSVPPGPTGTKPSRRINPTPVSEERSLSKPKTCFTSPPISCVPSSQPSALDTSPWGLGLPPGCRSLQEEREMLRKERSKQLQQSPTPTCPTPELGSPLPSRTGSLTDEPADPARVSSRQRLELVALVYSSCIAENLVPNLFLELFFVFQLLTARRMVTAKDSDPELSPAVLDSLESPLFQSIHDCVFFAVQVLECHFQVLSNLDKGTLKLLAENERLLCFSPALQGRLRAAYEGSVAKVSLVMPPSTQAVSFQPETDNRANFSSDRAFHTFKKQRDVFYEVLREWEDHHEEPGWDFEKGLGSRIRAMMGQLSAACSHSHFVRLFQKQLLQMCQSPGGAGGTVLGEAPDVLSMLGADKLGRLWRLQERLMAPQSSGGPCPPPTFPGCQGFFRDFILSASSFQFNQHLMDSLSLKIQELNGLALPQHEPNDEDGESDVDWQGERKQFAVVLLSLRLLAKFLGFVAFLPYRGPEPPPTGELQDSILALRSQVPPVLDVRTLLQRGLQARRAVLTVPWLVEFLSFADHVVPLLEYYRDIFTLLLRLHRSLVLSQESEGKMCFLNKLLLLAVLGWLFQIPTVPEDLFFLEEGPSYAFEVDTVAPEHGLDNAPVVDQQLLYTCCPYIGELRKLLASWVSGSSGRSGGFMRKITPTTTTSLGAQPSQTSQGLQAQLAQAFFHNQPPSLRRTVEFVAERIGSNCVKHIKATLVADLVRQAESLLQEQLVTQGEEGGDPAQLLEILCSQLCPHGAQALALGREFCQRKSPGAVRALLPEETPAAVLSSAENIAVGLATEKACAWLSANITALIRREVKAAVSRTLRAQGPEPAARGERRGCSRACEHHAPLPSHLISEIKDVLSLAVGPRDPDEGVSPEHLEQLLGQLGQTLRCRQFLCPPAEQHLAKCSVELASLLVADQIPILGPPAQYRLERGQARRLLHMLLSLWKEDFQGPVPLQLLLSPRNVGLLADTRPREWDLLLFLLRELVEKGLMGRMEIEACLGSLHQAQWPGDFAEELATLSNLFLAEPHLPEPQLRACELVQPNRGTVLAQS
inactive: [1] 0.058 | crizotinib 0.024 | [2] 0.175 | [3] 0.066 | duvelisib 0.025 | gandotinib -0.054 | tozasertib -0.098 | [4] 0.008 | doramapimod 0.034 | ispinesib -0.02 | bafetinib -0.012 | [5] -0.014 | nilotinib 0.064 | [6] -0.195 | [7] -0.017 | [8] -0.023 | [9] 0.008 | tipifarnib 0.011 | mubritinib 0.056
active: dasatinib -0.582

CSNK2A2 (UniProt P19784)
Chain of UniProt P19784 (P19784 whole entry, looked up): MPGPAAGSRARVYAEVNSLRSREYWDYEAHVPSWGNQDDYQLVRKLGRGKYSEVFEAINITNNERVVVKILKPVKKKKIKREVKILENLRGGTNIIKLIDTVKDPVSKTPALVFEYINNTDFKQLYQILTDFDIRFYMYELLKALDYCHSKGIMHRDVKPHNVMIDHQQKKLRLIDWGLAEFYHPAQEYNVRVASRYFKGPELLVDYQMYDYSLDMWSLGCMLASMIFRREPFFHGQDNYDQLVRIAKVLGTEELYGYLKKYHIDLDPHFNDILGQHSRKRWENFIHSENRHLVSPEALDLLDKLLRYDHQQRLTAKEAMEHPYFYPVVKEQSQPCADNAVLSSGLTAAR
inactive: [1] 0.068 | crizotinib -0.132 | [2] 0.039 | duvelisib 0.032 | gandotinib -0.097 | tozasertib -0.029 | [4] 0.013 | doramapimod 0.007 | ispinesib 0.084 | bafetinib -0.042 | [5] -0.008 | nilotinib -0.009 | [6] 0.016 | dasatinib -0.056 | [7] -0.019 | [8] -0.009 | [9] 0.038 | tipifarnib -0.033 | mubritinib -0.019
active: [3] -0.234

CDC42BPB (UniProt Q9Y5S2)
Chain of UniProt Q9Y5S2 (Q9Y5S2 whole entry, looked up): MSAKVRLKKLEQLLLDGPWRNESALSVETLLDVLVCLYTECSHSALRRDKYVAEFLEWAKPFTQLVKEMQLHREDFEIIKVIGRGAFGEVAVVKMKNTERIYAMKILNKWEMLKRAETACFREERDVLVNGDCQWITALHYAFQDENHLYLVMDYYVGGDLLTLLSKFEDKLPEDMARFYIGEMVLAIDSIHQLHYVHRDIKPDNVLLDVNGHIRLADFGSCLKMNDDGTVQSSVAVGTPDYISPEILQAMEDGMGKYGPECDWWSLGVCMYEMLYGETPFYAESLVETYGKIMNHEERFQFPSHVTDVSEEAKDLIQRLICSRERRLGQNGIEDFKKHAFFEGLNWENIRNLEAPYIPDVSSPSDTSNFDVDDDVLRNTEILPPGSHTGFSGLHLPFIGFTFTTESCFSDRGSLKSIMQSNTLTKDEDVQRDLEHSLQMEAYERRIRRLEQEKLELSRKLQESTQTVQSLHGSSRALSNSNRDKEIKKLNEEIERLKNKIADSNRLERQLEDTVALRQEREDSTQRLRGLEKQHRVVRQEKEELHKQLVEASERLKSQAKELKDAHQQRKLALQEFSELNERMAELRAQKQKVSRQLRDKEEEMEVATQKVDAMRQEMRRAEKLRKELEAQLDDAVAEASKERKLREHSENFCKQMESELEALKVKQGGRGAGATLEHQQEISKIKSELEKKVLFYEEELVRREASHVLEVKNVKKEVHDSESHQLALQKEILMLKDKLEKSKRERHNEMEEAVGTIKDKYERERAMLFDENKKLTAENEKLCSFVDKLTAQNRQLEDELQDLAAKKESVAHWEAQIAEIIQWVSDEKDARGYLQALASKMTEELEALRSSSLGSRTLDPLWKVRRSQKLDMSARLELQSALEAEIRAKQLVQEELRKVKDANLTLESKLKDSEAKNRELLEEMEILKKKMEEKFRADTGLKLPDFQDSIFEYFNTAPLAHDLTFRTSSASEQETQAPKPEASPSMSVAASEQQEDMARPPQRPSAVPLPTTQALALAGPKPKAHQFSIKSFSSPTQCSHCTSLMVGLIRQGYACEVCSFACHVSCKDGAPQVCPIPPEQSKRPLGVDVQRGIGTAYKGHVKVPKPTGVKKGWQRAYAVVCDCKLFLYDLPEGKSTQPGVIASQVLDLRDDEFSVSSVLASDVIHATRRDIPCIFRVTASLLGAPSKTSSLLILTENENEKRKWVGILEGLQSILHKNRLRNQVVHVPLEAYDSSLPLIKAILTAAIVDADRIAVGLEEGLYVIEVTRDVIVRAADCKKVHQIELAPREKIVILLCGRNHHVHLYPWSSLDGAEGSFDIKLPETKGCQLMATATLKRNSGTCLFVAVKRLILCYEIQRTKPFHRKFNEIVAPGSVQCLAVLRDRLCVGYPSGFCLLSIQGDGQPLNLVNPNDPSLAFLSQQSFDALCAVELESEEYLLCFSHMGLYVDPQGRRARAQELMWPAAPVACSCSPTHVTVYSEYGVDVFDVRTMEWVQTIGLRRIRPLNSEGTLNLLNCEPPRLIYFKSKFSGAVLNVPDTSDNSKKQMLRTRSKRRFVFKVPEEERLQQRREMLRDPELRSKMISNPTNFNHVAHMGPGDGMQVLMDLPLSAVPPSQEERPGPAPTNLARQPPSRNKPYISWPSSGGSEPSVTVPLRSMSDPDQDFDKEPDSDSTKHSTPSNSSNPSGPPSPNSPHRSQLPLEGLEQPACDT
inactive: [1] 0.068 | crizotinib 0.056 | [2] -0.031 | [3] -0.149 | duvelisib 0.012 | gandotinib 0.029 | tozasertib 0.112 | [4] 0.005 | doramapimod 0.01 | ispinesib -0.148 | bafetinib 0.22 | [5] -0.034 | nilotinib 0.062 | [6] -0.118 | dasatinib -0.029 | [7] 0.106 | [8] -0.054 | [9] -0.017 | tipifarnib 0.094 | mubritinib 0.177

CDK11B (UniProt P21127)
active: crizotinib 1.24
inactive: [1] 0.025 | [2] 0.052 | [3] 0.166 | duvelisib 0.099 | gandotinib 0.105 | tozasertib 0.018 | [4] 0.007 | doramapimod 0 | ispinesib 0.022 | bafetinib 0.027 | [5] -0.009 | nilotinib 0.106 | [6] -0.038 | dasatinib 0.014 | [7] -0.036 | [8] 0.007 | [9] 0.228 | tipifarnib 0.104 | mubritinib 0.085

CCNT1 (UniProt O60563)
inactive: [1] -0.124 | crizotinib -0.088 | [2] -0.098 | [3] 0.13 | duvelisib -0.076 | gandotinib -0.1 | tozasertib -0.075 | [4] 0.076 | doramapimod 0.181 | ispinesib -0.277 | bafetinib 0.062 | [5] 0.036 | nilotinib 0.027 | [6] -0.272 | dasatinib -0.016 | [7] -0.301 | [8] -0.051 | [9] -0.122 | tipifarnib 0.142 | mubritinib -0.093

CAMK2G isoform 6 (UniProt Q13555)
Chain of UniProt Q13555 (Q13555 whole entry, looked up): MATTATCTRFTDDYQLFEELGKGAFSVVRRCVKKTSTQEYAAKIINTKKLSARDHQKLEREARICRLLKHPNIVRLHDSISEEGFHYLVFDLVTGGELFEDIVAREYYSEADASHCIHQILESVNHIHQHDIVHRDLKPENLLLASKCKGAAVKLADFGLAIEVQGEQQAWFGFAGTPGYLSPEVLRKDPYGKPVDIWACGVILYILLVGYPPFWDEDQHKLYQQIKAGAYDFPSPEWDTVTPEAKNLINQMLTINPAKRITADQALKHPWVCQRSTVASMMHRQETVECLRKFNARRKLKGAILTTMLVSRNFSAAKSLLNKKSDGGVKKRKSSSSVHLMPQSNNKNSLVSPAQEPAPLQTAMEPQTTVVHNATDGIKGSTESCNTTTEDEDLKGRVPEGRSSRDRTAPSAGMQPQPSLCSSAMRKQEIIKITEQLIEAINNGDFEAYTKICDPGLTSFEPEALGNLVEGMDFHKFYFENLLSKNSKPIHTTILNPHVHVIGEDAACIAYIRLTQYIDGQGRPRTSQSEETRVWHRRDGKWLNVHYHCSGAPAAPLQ
active: [6] 0.642
inactive: [1] -0.02 | crizotinib -0.146 | [2] -0.064 | [3] -0.116 | duvelisib -0.025 | gandotinib -0.041 | tozasertib 0.028 | [4] -0.004 | doramapimod 0.073 | ispinesib 0 | bafetinib 0.064 | [5] -0.148 | nilotinib 0.002 | dasatinib -0.11 | [7] 0.083 | [8] 0.01 | [9] -0.073 | tipifarnib -0.025 | mubritinib -0.008

COX5B (UniProt P10606)
Chain of UniProt P10606 (P10606 whole entry, looked up): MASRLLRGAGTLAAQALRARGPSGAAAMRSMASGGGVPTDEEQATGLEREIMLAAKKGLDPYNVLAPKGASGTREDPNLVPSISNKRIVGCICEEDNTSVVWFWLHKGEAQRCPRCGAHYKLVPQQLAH
inactive: [1] -0.07 | crizotinib 0.186 | [2] 0.081 | [3] -0.169 | duvelisib 0.124 | gandotinib 0.218 | tozasertib 0.077 | [4] -0.001 | doramapimod 0.022 | ispinesib 0.265 | bafetinib -0.032 | [5] 0.013 | nilotinib 0.026 | [6] 0.011 | dasatinib 0.105 | [7] -0.043 | [8] 0.134 | [9] 0.221 | tipifarnib -0.108 | mubritinib 0.024
